Screening data from PubChem.
The sample as a whole holds a higher share of hits than the screen did.
CD40 NFkB inh – CD40 pathway inhibition in BL2 cells. 0.94% of 83,000 active. inhibition, % at 10 µM. BL2 NF-kB luciferase reporter, CD40L-induced, 4 h;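 active means mean inhibition of at least 50% with a set share of replicates also reaching that level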
Of the large screens only hits and unclear results are named; the others gave an inactive call; ! = not confirmed by another sample; [ ] = remark or other dose.

CC1OC(CC(=O)O)CC2=C1C(=O)c1c(O)cccc1C2=O (stereo not drawn)	CD40 NFkB inh 103.7
C[C@H]1CN([C@@H](C)CO)C(=O)c2ccccc2-c2ccccc2CO[C@@H]1CN(C)S(=O)(=O)c1cccc(F)c1	none
CC(C)(C)[S@](=O)N1Cc2cc(C(=O)NCCc3ccncc3)nc(-c3cccc(-c4ccncc4)c3)c2[C@@H]1CCO	none
CCC(=O)N1C[C@@H](O)COC[C@@H]2O[C@H](CC(=O)NCc3ccc(Oc4ccccc4)cc3)CC[C@H]21	none
O=C(Nc1ccc(S(=O)(=O)N2CCCC2)cc1)c1cnccn1	none
C[C@H]1CN([C@@H](C)CO)C(=O)c2c(c3ccccc3n2C)-c2ccccc2CO[C@@H]1CN(C)C(=O)Nc1cccc(C(F)(F)F)c1	CD40 NFkB inh 64[25 µM]
Cc1ccc(NC(=O)c2ccc3c(c2)OCCO3)nc1	CD40 NFkB inh 64
O=c1cc(-c2ccc(O)cc2)oc2ccc3ccccc3c12	CD40 NFkB inh 101.7
O=S(=O)(c1cccc2cccnc12)N1CCN(c2ccccn2)CC1	none
CCC(=O)N1CCCCN2[C@H](C1)[C@H](c1ccc(/C=C/c3ccccc3)cc1)[C@@H]2CO	none
O=C(C[C@H]1C[C@H]2c3cc(NC(=O)NC4CCCC4)ccc3O[C@H]2[C@@H](CO)O1)NCc1cccnc1	none
Cc1cc(=O)n(CC(=O)O)c2ccccc12	none
CC(C)(C)n1ncc2c(=O)n(CC(=O)c3ccccc3)cnc21	none
C[C@@H]1CCCCO[C@@H](CN(C)Cc2ccc(C(F)(F)F)cc2)[C@H](C)CN([C@@H](C)CO)C(=O)c2cc(NC(=O)Nc3cccc4ccccc34)ccc2O1	none
O=C(/C=C/c1ccccc1)c1ccccc1	none
Cc1nc(C)c(NC(=O)N2CCc3ccccc32)cc1NC(=O)N1CCc2ccccc21	none
COc1ccc(CN(CCC(c2ccc(F)cc2)C2CCOC(C)(C)C2)C(=O)c2ccco2)cc1 (stereo not drawn)	CD40 NFkB inh 37
CNC[C@H]1Oc2c(NC(=O)NC(C)C)cccc2C(=O)N(C)C[C@H]1C	none
COc1ccccc1NC(c1cccnc1)c1ccc2cccnc2c1O (stereo not drawn)	CD40 NFkB inh 49
CC(C)(C)n1ncc2c(=O)n(CC(=O)NCc3ccc(F)cc3)cnc21	none
COc1ccccc1-c1cn(CC[C@H]2CC[C@@H](NC(=O)C3CCCC3)[C@@H](CO)O2)nn1	none
O=C(C1CCCC1)N1CC(=O)N2[C@H](CO)[C@H](c3ccc(-c4cccnc4)cc3)[C@H]2C1	none
CS(=O)(=O)N1[C@H](CO)[C@H](c2ccccc2-c2ccc(F)cc2)[C@@H]1C#N	none
CCCNC(=O)N1[C@H](CO)[C@H](c2ccccc2-c2cccc(C)c2)[C@@H]1C#N	none
N#C[C@H]1[C@H](c2ccc(C#Cc3cccnc3)cc2)[C@@H](CO)N1C(=O)NC1CCCC1	none
O=C(C[C@@H]1CC[C@@H]2[C@H](COC[C@H](O)CN2S(=O)(=O)c2cccc(Cl)c2)O1)N1CCOCC1	none
C[C@@H]1CN([C@@H](C)CO)C(=O)c2cc(NC(=O)Cc3cn(C)c4ccccc34)ccc2O[C@@H]1CN(C)Cc1ccc2c(c1)OCO2	none
CC(C)(C)n1ncc2c(=O)n(CC(=O)OCc3ccccc3)cnc21	CD40 NFkB inh 98
Cc1cc(C(=O)COC(=O)c2ccc(Cl)c(S(N)(=O)=O)c2)c(C)n1CC1CCCO1 (stereo not drawn)	none
COc1ccc(-c2nc(NC(=O)c3nc4nccc(C)n4n3)sc2C)cc1	none
COc1ccc(CN(CCC(c2ccco2)C(C)C)C(C)=O)cc1OC (stereo not drawn)	none
O=S(=O)(c1cccc(F)c1)N1[C@@H]2CNC[C@H]1C2c1ccc(-c2cccc(F)c2)cc1 (stereo partly drawn)	none
CC(=O)N(C)C[C@H]1Oc2ccc(N)cc2C(=O)N(C)C[C@@H]1C	none
O=C(C1CC1)N1C[C@@H]2N[C@H](C1)C2c1ccc(-c2cccc(F)c2)cc1 (stereo partly drawn)	CD40 NFkB inh 60!
O=C(Nc1ccc(-n2cnnn2)cc1)c1cn2ccccc2n1	none
COc1ccc(CN(C)C[C@H]2Oc3ccc(NC(=O)Cc4cn(C)c5ccccc45)cc3CC(=O)N([C@@H](C)CO)C[C@@H]2C)cc1	none
CCCNC(=O)N1C[C@@H]2[C@H](c3ccccc31)[C@@H](CO)N2C(=O)Nc1ccccc1F	none
N#C[C@@H]1[C@H](c2ccc(C#Cc3ccccc3F)cc2)[C@H](CO)N1C(=O)c1cccnc1	none
CCc1csc(N2[C@@H](C#N)[C@@H](c3ccc(C#Cc4ccc(F)cc4)cc3)[C@@H]2CO)n1	none
Cn1cc(/C=C/C(=O)c2ccccc2)c2ccccc21	CD40 NFkB inh 33.2
C[C@@H]1CN([C@@H](C)CO)C(=O)Cc2cc(NC(=O)Nc3ccc(C(F)(F)F)cc3)ccc2O[C@H]1CN(C)Cc1ccc2c(c1)OCO2	none
Cc1noc(C)c1S(=O)(=O)Nc1ccc2c(c1)CC(=O)N([C@@H](C)CO)C[C@@H](C)[C@@H](CN(C)Cc1ccccc1)O2	none
COc1ccc(S(=O)(=O)N(C)C[C@@H]2OCCCC[C@H](C)Oc3ccc(NC(=O)Nc4ccc(F)cc4)cc3C(=O)N([C@@H](C)CO)C[C@@H]2C)cc1	none
N#C[C@@H]1[C@@H](c2ccccc2)[C@@H](CO)N1C(=O)c1cccnc1	none
CCCNC(=O)Nc1ccc2c(c1)OC[C@H](C)N(C(=O)C1CCOCC1)C[C@H](C)[C@H](OC)CN(C)C2=O	none
O=C(Nc1nccs1)[C@H]1[C@H](CO)[C@H]2Cn3c(cccc3=O)[C@@H]1N2C(=O)C1CC1	none
COC(=O)c1cc(=O)c2ccc(OC)cc2o1	none
Cc1c(CCOC(=O)C23CC4CC(CC(C)(C4)C2)C3)sc[n+]1CC(=O)c1ccccc1	none
CO[C@@H]1CN(C)C(=O)c2cc(NC(=O)c3cnccn3)ccc2OC[C@@H](C)NC[C@H]1C	none
COCCn1c(C)cc(C(=O)COC(=O)c2ccc(Br)o2)c1C	CD40 NFkB inh 48
CC(C)NC(=O)Nc1ccc2c(c1)CC(=O)N([C@H](C)CO)C[C@H](C)[C@@H](CN(C)C(=O)NC1CCCCC1)O2	none
COc1cccc(C=NNC(=O)c2ccncc2)c1O	none
Nc1nc(N)c2cc(Sc3ccc(Cl)cc3)ccc2n1	none
CCN1[C@@H]2c3ccc(-c4cccnc4)c(=O)n3C[C@@H]2[C@@H](CO)[C@@H]1C(=O)NC1CCCCC1	none
O=C1C(=Cc2cccc(F)c2)Cc2ccccc21	none
O=C(CCN1CCC(c2ccccc2)C1)c1ccc2c(c1)OCCO2 (stereo not drawn)	CD40 NFkB inh 45
Cc1cccc(-c2ccc([C@H]3[C@@H](CO)N4CCCCN(CCC(F)(F)F)C[C@H]34)cc2)c1	none
N#Cc1cccc(-c2ccc(C3[C@@H]4CN(C(=O)C5CC5)C[C@H]3N4)cc2)c1 (stereo partly drawn)	CD40 NFkB inh 76!
CC(C)NC(=O)N(C)C[C@H]1Oc2ccc(NS(C)(=O)=O)cc2CC(=O)N(C)C[C@@H]1C	none
COC(=O)CNC(=O)c1cccc(Cl)c1	none
C/C=C/c1ccc([C@@H]2[C@@H](C#N)N(C(=O)Cc3ccccn3)[C@@H]2CO)cc1	none
COc1ccc2c3c([nH]c2c1)[C@H](CO)N(C(=O)Nc1ccc(F)cc1)CC31CN(Cc2cc(F)ccc2F)C1	CD40 NFkB inh 55.9[25 µM]
CO[C@@H]1CN(C)C(=O)c2ccc(NC(=O)C3CCOCC3)cc2OC[C@@H](C)N(C)C[C@H]1C	none
COc1ccc(NC(=O)N(C)C[C@H]2OCc3ccccc3-c3ccccc3C(=O)N([C@@H](C)CO)C[C@@H]2C)cc1	none
CCCC(=O)Nc1ccc2c(c1)C(=O)N(C)C[C@H](OC)[C@H](C)CN(C(=O)c1ccccn1)[C@@H](C)CO2	none
CC(=O)N1CCCCN2[C@@H](CO)[C@@H](c3ccc(Br)cc3)[C@@H]2C1	none
O=C(c1ccc(-c2nc3ccccc3s2)s1)N1CCOCC1	CD40 NFkB inh 88
Cc1cc(C(=O)COC(=O)c2ccc(O)cc2)c(C)n1CC1CCCO1 (stereo not drawn)	none
CCN1CCN(C(=O)c2ccc(-c3nc4ccccc4s3)s2)CC1	none
COc1cccc(CN2[C@@H](CO)[C@H](c3ccccc3)C23CN(C(=O)C2CCCC2)C3)c1	none
C[C@@H]1CN([C@@H](C)CO)C(=O)c2c(c3ccccc3n2C)-c2ccccc2CO[C@@H]1CN(C)CC1CCCCC1	none
